APP transl inh: APP translation inhibition | AID 1285 | inhibition, % at 2 µM | 0.82% of 190,000 active | SH-SY5Y APP 5'UTR-luciferase reporter, luminescence;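 active = inhibition above a set limit, derived from the sample mean plus 3 SD, cut at about 45% in these data; inconclusive = one replicate passes the limit while the other fails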
BaF3 tox: counter-screen for JAK2V617F inhibitors: parental Ba/F3 viability inhibitors | CellTiter-Glo ATP luminescence | inhibition, % at 5.6 µM | 1.1% of 220,000 active | AID 1486;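 active = inhibition above a per-campaign cutoff, the mean inhibition of all tested compounds plus 3 SD, cut at about 27% in these data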;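 also: 0% = DMSO wells and 100% = JAK Inhibitor I control wells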
IEC-6 cytotox: counter-screen for KLF5 inhibitors: cytotoxicity in IEC-6 cells. IEC-6 cytotoxicity, luminescence viability. inhibition, % at 5 µM. 0.78% of 290,000 active. AID 1825; in the data active = inhibition above about 22%;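 also: 0% = plate median of test compound wells and 100% = cytotoxic reference compound wells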
KLF5 inh: kruppel-like factor 5 inhibition | inhibition, % at 5 µM | 0.23% of 290,000 active | DLD-1 KLF5 promoter-luciferase reporter, luminescence | AID 1700;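 active = inhibition above a per-plate limit of that plate's mean compound inhibition plus 3 SD, cut at about 60% in these data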;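 also: 0% = DMSO wells and 100% = LY294002 at 200 µM; higher means less KLF5 promoter-driven luciferase light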
Ba/F3 V617F tox: reduce viability of Ba/F3 cells dependent on JAK2V617F; Ba/F3 EpoR-JAK2V617F viability, ATP luminescence; inhibition, % at 5.6 µM; 1.1% of 220,000 active;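 active = inhibition above the campaign mean plus 3 SD over all tested compounds, cut at about 24% in these data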;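 also: cytokine-independent growth of Ba/F3 cells driven by EpoR plus mutant JAK2; 0% = DMSO-treated cells and 100% = JAK inhibitor I control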
aSyn 5UTR inh: MLPCN primary screen, SNCA 5' untranslated region. alpha-synuclein 5'UTR reporter, inhibitor activity. inhibition, % (tested at 7.5 µM). 0.82% of 300,000 active. AID 1813; in the data active = inhibition above about 60%; inconclusive = no clear call, values can overlap the other calls;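 also: H4 neuroglioblastoma cells stably carrying SNCA 5'UTR luciferase fusion; 0% = DMSO wells and 100% = positive control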
The depositor's hits bear a star; ? = inconclusive; . = no result given. Shown are actives, neighbours in structure and some others; about 2.2% of the full set was active somewhere.

SMILES | APP transl inh | BaF3 tox | IEC-6 cytotox | KLF5 inh | Ba/F3 V617F tox | aSyn 5UTR inh
Oc1ccc2ccccc2c1N=Nc1ccccn1 | 83* | 5 | 8 | 11 | 5 | 75*
O=S(=O)(Nc1ccc(-c2csc(-c3ccccc3)n2)cc1)c1ccc(F)cc1 | 4 | 0 | 1 | -33 | 3 | -1
O=C(NCc1cccc(Cl)c1)C1CCC(=O)N(CCN2CCOCC2)C1 (stereo unspecified) | . | . | -4 | 0 | . | -17
Cc1ccc2nc(-c3cc(-c4ccccc4)no3)cn2c1 | . | -2 | 3 | -92 | -1 | 86*
CC(C)c1ccc(S(=O)(=O)/N=C2/C=C(Sc3ncn[nH]3)C(=O)c3ccccc32)cc1 | 34 | 74* | 39* | 13 | 54* | .
COc1ccc(C2=NN(C(=O)CSc3nc4ccccc4s3)C(c3ccc(OC)cc3)C2)cc1 (stereo unspecified) | 8 | 5 | 6 | 25 | -4 | -22
CCSc1nnc(-c2ccc(S(=O)(=O)N3CCCC3)cc2)n1C | 73* | 1 | 2 | -6 | 0 | -36
COc1cccc(-c2nnc3n2N=C(c2cc(OC)ccc2OC)CS3)c1 | -9 | 0 | -4 | -8 | -1 | 29
Cc1[nH]n(-c2ccccc2)c(=O)c1C=Nc1cccc2cccnc12 | 70* | 5 | 23* | 7 | -1 | -2
COc1ccc(-c2cn(-c3ccc(SC(F)F)cc3)c3[n+]2CCC3)cc1OC | 8 | 3 | -3 | -21 | -4 | 1
COc1cccc(N2CCN(C(=O)c3ccc(CS(=O)Cc4ccc(C)cc4)o3)CC2)c1 (stereo unspecified) | . | . | -6 | 1 | . | 14
CC(C)Oc1ccc(CCN=C(N)N=C(N)N)cc1Cl | -12 | 36* | 1 | 13 | 6 | 8
CCCN(CCC)S(=O)(=O)c1ccc(C(=O)Nc2nnc(CSC)o2)cc1 | -6 | 3 | 4 | -25 | 1 | 13
CN(C)CCn1cnc2c(c1=N)C(c1ccccc1)c1ccc3ccccc3c1O2 (stereo unspecified) | . | . | 8 | -13 | . | 90*
CS(=O)(=O)N1CCC(Oc2cccc(C(=O)NCCCOc3cccnc3)c2)CC1 | . | . | 1 | -11 | . | 8
CN1CCc2c(sc3c2C(=O)NC(c2cn(Cc4ccccc4)c4ccccc24)N3)C1 (stereo unspecified) | 16 | 5 | 5 | 1 | 4 | 64*
COC(=O)C1=C(N)Oc2cc(C)n(CC3CCCO3)c(=O)c2C1c1ccccc1OC (stereo unspecified) | 0 | 4 | 4 | -15 | 0 | -1
Cc1cccc(NS(=O)(=O)c2cnc[nH]2)c1 | 4 | 93* | 4 | -20 | 4 | 11
O=C(Cc1cccc2ccccc12)Nc1c(F)cccc1F | . | . | -1 | -53 | . | -25
CCOC(=O)N1CCN(S(=O)(=O)c2ccc(C(=O)NNc3nc4ccc(Cl)cc4s3)cc2)CC1 | 3 | 3 | 5 | -11 | -3 | 67*
CCC(=O)NC1CCN(C(=S)NC)CC1 | 6 | 62* | -12 | 1 | -6 | -1
CCCCN(C)S(=O)(=O)c1ccc(C(=O)Nc2nnc(C3=COCCO3)o2)cc1 | 5 | -2 | -4 | 8 | -1 | 3
O=C(NC(=S)Nc1sc2c(c1C(=O)O)CCCC2)c1ccccc1 | . | . | -3 | -37 | . | -55
COc1ccc(-n2c(-c3ccccc3)c[n+]3c2CCC3)cc1 | . | 63* | 2 | -25 | 75* | -10
CCOc1ccccc1CNC(=O)C1CCN(c2nnc(C)c3c(C)n(-c4ccc(C)cc4)nc23)CC1 | . | . | 6 | -3 | . | 78*
SMILES | APP transl inh | BaF3 tox | IEC-6 cytotox | KLF5 inh | Ba/F3 V617F tox | aSyn 5UTR inh
C/C(=N\NC(=O)c1cc(Br)ccc1O)c1ccccn1 | . | . | 3 | -65 | . | 49
CCOC(=O)c1cnc(-n2nc(C)cc2C)nc1NNc1ncc(-c2ccccc2)cn1 | . | 1 | -1 | -10 | -3 | 83*
CCOC(=O)C1=C(CN2CCN(C(=O)c3ccco3)CC2)NC(=O)NC1c1ccc(C)cc1 (stereo unspecified) | . | . | -9 | 0 | . | -7
COc1ccccc1-c1nnc2sc(-c3cc4ccccc4o3)nn12 | 6 | 80* | 58* | -1 | 88* | 76*
COc1cc(C(=O)O/N=C2\C=CC(=O)C(C)=C2)cc(OC)c1OC | 0 | 32* | -2 | -17 | 49* | -32
COc1ccc(-c2cn(-c3ccc(Br)cc3)c3[n+]2CCS3)cc1 | -7 | 78* | 2 | -14 | 65* | 5
O=C(Nc1ccc(Cl)c(Cl)c1)Nc1nccs1 | . | 71* | 78* | 33 | 73* | -64
CCC1N=C(SC)NC(C)=C1C(=O)c1ccccc1 (stereo unspecified) | 5 | 7 | 3 | -12 | 1 | -8
Cc1cccc(C(=O)N[C@H](C(=O)NCCc2ccc(S(N)(=O)=O)cc2)C(C)C)c1 | . | . | 1 | -28 | . | -17
O=C(Nc1ccc(-c2nc3ccccc3[nH]2)cc1)c1c(F)c(F)c(F)c(F)c1F | -5 | 1 | -2 | -17 | -2 | -5
CCOc1ncccc1C(=O)OCC(=O)c1cccc(Br)c1 | -10 | -3 | -4 | -1 | 0 | 19
Cc1ccsc1/C=N/Nc1cccc(C(=O)O)c1 | 42 | 3 | -6 | 11 | 0 | 105*
Cc1nn2c(NCCN3CCOCC3)c3c(nc2c1-c1ccccc1)CCCC3 | . | 3 | 1 | 3 | 0 | 2
CCC(=O)N1CCc2cc(S(=O)(=O)N3CCN(c4cc(Cl)ccc4C)CC3)ccc21 | . | . | -5 | -42 | . | 1
CC(C)CN(C(=O)c1ccc(S(=O)(=O)N2CCOCC2)cc1)C1CCS(=O)(=O)C1 (stereo unspecified) | . | . | . | . | . | -8
COc1ccc(-n2c(-c3ccc(Br)cc3)n[nH]c2=S)cc1 | . | . | -3 | -3 | . | 22
CC(C)CCNC(=O)c1onc(CSc2ccccc2)c1C(=O)NCCC(C)C | . | . | . | . | . | 10
COc1cc(CSc2nnnn2-c2ccc(C)cc2)cc(OC)c1OC | -7 | 53* | 3 | -18 | 35* | 15
O=C1CC(c2ccccc2)Cc2nc3ncnn3cc21 (stereo unspecified) | 4 | 80* | 5 | 53 | 77* | -3
Cc1c(C(=O)C(=O)N2c3ccc(F)cc3CCC2C)c2ccccc2n1C (stereo unspecified) | 83* | 7 | 6 | 7 | -2 | 62*
O=C(c1cc([N+](=O)[O-])ccc1N1CCOCC1)N1CCN(c2ccc([N+](=O)[O-])cc2)CC1 | . | . | . | . | . | 0
COC(=O)c1c(NC(=O)COc2ccc(Cl)cc2)sc2c1CC(C)(C)NC2(C)C | . | . | 1 | -10 | . | 83*
COc1ccc(OC)c2c1cc(C(=O)N[C@H](C(=O)N1CCC[C@H]1C(=O)O)C(C)C)n2C | . | . | -3 | -13 | . | 0
Cn1nc(-c2ccc(N3CCCCC3)c(NC(=O)c3ccco3)c2)c2ccccc2c1=O | 11 | 4 | -1 | -20 | 0 | 67*
O=C1/C(=C/c2ccccc2[N+](=O)[O-])COc2ccccc21 | 86* | -3 | 2 | 8 | 4 | -114
COc1ccc(NC(=O)CCNS(=O)(=O)c2ccc(C)c(C)c2)cc1OC | . | . | 4 | -18 | . | 31
